Source: PubChem
NPYLR7 ag: agonists of mosquito NPYLR7 receptor, primary screen, cell-based, Aedes aegypti, calcium fluorescence, mosquito biting behavior; Aedes aegypti neuropeptide Y-like receptor 7 (NPYLR7); HEK293T NPYLR7/Galpha15, GCaMP6s calcium fluorescence; activation, % at 10 µM; actives 0.15% (n = 270,000); AID 1259423, 2018; in the data active means activation above about 40%;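 further: 0% = vehicle and 100% = reference agonist at the receptor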
hcGAS lum: Primary biochemical luminescence assay for human cyclic GMP-AMP synthase inhibitors. AID 1259398, 2018. inhibition, % at 12.5 µM. recombinant h-cGAS, ATP depletion, Kinase-Glo luminescence. actives 0.081% (n = 290,000). Q8N884;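 further: 0% = vehicle reaction and 100% = reaction without DNA for no activity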
Target sequence (Q8N884 whole entry, looked up): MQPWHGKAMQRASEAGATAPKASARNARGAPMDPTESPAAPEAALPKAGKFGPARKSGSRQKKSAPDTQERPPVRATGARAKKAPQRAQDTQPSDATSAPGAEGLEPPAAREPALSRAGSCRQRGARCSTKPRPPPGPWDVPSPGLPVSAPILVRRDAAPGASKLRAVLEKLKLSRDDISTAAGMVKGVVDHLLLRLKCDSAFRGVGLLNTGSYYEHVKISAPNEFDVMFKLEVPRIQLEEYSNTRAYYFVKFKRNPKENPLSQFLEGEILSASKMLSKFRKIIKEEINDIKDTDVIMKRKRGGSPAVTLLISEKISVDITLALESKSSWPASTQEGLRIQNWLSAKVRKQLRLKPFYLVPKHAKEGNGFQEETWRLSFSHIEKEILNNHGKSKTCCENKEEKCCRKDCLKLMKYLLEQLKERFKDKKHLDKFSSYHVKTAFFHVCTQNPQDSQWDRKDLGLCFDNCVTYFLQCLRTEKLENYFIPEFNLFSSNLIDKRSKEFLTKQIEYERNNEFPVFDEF
mcGAS inh: cyclic GMP-AMP synthase inhibitors, mouse, primary biochemical chemiluminescence; Q8C6L5; recombinant cGAS, Kinase-Glo ATP depletion luminescence; inhibition, % at 12.5 µM; actives 0.15% (n = 160,000); AID 1259399, 2018;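 further: 0% = negative control wells and 100% = reference inhibitor with no enzyme activity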
An asterisk follows results filed as active; · = no result shown; + = active, no number; ! = repeats disagree. Only some compounds are listed: those with a hit (about 0.24% of all), similar ones and a draw of the others. Unless noted, no stated cut-off is given here; in the data, active means inhibition above about 40%; inactive means the rest.

SMILES | NPYLR7 ag | hcGAS lum | mcGAS inh
O=C(Cn1nnnc1CN1CCCC1)NCCC1=CCCCC1 | -3 | -5 | -6
COC(=O)n1c(=O)oc2cc(S(=O)(=O)N3CCOCC3)ccc21 | -1 | -6 | ·
Cc1cc(C)nc(SCc2cc(=O)c(OC(=O)Cc3ccccc3)co2)n1 | -13 | 3 | 87*
O=C(NCC1CCCO1)c1cccnc1N1CCN(C(=O)c2ccc(OC(F)F)cc2)CC1 (configuration not stated) | 30 | -1 | -8
O=C(CNC(=O)c1ccc(F)c(F)c1)Nc1ccnc2ccnn12 | 10 | -5 | ·
COc1cc(C2CN(C(=O)CC(C)(C)C)CC2C(=O)NCC(C)C)cc(OC)c1OC (configuration not stated) | 7 | 1 | ·
CC(C)=CCCC1=CC[C@H](C(=O)O)[C@H](C(=O)O)C1 | 2 | -4 | -5
COc1cc(C=C2COc3ccccc3C2=O)ccc1OCC#N | 0 | -5 | 38
N#Cc1ccccc1NC(=O)c1n[nH]c([N+](=O)[O-])c1Br | -3 | 44* | ·
O=C1/C(=C/c2ccc3ccccc3n2)Oc2cc(O)ccc21 | 8 | 3 | ·
O=C(NC1CCN(c2ccccc2C(=O)NCCc2cccs2)CC1)c1ccc(F)cc1 | 16 | -7 | -5
COc1cccc(-n2c(O)c(C=Nc3cc(OC)ccc3OC)c3ccccc3c2=O)c1 | 52* | -3 | -6
N[C@H](C(=O)O)[C@@H](OCc1ccccc1)C(=O)O | -10 | -4 | ·
N#CC(=CC=Cc1ccco1)C(N)=S | 6 | 61* | 79*
COc1cccc(CN(c2ccc(Cl)cc2)S(=O)(=O)c2cccn3c(C)nnc23)c1 | -10 | -3 | ·
Cc1cccc(NC(=O)CCn2cnc3c([nH]c4ccc(C)cc43)c2=O)c1 | · | -6 | -9
O=C(CCl)N1CCCc2cc([N+](=O)[O-])ccc21 | 2 | 1 | 96*
Nc1ncnc2c1ncn2[C@@H]1O[C@H](CO)[C@H](O)C1O (some centres not stated) | 96* | -4 | -2
COC(=O)C(C)Sc1nc2sc3c(c2c(=O)n1C)CCC3 (configuration not stated) | 51* | 0 | ·
CCC(=O)Nc1ccc2c(c1)N(C(=O)Cc1cccc(OC)c1)CC2 | -16 | -6 | 2
FC(F)(F)c1nc2c(Cl)cc(Cl)cc2[nH]1 | 3 | 56* | ·
CC1Cc2ccccc2N1S(=O)(=O)CC12CCC(CC1=O)C2(C)C (configuration not stated) | -1 | -9 | ·
O=[N+]([O-])c1c[n+]([O-])n(-c2cccc(Cl)c2)n1 | 74* | 3 | -1
CC(C)N(C)Cc1nnnn1CC(=O)N1CCCCC1c1ccc(F)cc1 (configuration not stated) | 14 | -5 | ·
COC(=O)c1sc(N)c(C(=O)OC)c1Cn1cc(C(F)(F)F)cc(Cl)c1=O | -5 | 54* | -2
SMILES | NPYLR7 ag | hcGAS lum | mcGAS inh
CC(C)OCC(=O)N1CCN(C(C)C(=O)NC2CCCC2)CC1 (configuration not stated) | 7 | -5 | -12
COC(=O)C(C)Nc1cc(C)ccc1C (configuration not stated) | 16 | -9 | ·
Cc1c(Cl)cccc1NC(=O)C(C#N)C(=O)COc1ccc(F)cc1 (configuration not stated) | 22 | -3 | -15
Cc1noc(-c2ccccc2)c1NC(=O)Nc1nc(COCCO)cs1 | 13 | -5 | -5
COc1ccc(CN2CCN(CC(O)COc3cc(Cl)ccc3Cl)CC2)cc1 (configuration not stated) | 0 | -5 | ·
Cc1ccccc1C(=O)N1CCN(c2ccc(-n3cccn3)nn2)CC1 | 7 | -2 | ·
N=C1/C(=C\c2ccco2)C(=O)N=C2SC(Cc3cccs3)=NN12 | -2 | 52* | ·
O=C(O)CN1C(=O)C(=NN2C(=O)CSC2=S)c2ccccc21 | -3 | 43* | ·
Cc1cc(C(=O)N2CC=C(c3ccc(O)cc3)CC2)c(C)o1 | -2 | 1 | ·
O=C(COC(=O)C=Cc1ccco1)COC(=O)C=Cc1ccco1 | -15 | 16 | ·
CC(=O)[C@]1(O)Cc2c(O)c3c(c(O)c2[C@@H](O[C@H]2C[C@H](N)[C@H](O)[C@H](C)O2)C1)C(=O)c1ccccc1C3=O | 100* | 69* | 96*
CN(C)c1ccc(/C=C2/SC(=S)N(CC(=O)O)C2=O)cc1Br | 124* | -1 | ·
O=C(O)CN1C(=O)/C(=C/c2c(F)cccc2Cl)SC1=S | -4 | -3 | -1
CC1CCN(C(=O)CSc2ccc(NC(=O)c3ccccc3F)nn2)CC1 | -7 | 2 | ·
COc1ccc(-c2cc(C(=O)NCCN3CCCCC3)c(C)n2-c2ccccc2Cl)cc1 | 2 | -7 | 2
CC1(C)CC(=O)C2C(=Nc3[nH]c(=S)[nH]c(=O)c3C2c2ccc3c(c2)OCO3)C1 (configuration not stated) | 43* | -6 | -4
O=C(CSc1nnc(C2CC2)n1C1CC1)c1cc(Cl)sc1Cl | -1 | -4 | ·
CC(=O)Oc1cccc2c1C(=O)c1c(OC(C)=O)cc(C(=O)O)cc1C2=O | -3 | 57* | 12
COc1ccccc1-c1cc(C(=O)NCCN2CCCC2)n2nc(-c3ccc(Cl)cc3)cc2n1 | -9 | -4 | 44*!
CCCNC(=O)N1CCN(c2nc3c(s2)CN(C(=O)CC)CC3)CC1 | · | -6 | -6
O=C(O)c1cc2cc(Cl)ccc2[nH]1 | -7 | 6 | 9
CCC(C)N(CC(=O)N(Cc1cccn1Cc1ccc(F)cc1)C1CCCCC1)C(=O)c1cccc(Br)c1 (configuration not stated) | 0 | -7 | -6
N#Cc1c(SCc2ccccc2C(F)(F)F)sc2c(=O)[nH]c(=O)[nH]c12 | -3 | 8 | 7
NC(=O)c1cn(CC(=O)N2CCOC(C(F)(F)F)C2)c2ccccc12 (configuration not stated) | 1 | -7 | -15
Cc1ccc(S(=O)(=O)NC(=O)C2(C)CCN2C(=O)C2(c3ccccc3)CCCC2)nc1 (configuration not stated) | 9 | -8 | ·
SMILES | NPYLR7 ag | hcGAS lum | mcGAS inh
Cc1nn(C(C)C)c(C)c1CN(C)C(=O)CC1C(=O)NCCN1CC(C)C (configuration not stated) | 8 | 0 | ·
COc1ccc(S(=O)(=O)N2CCC(C)Sc3ccccc32)cc1C (configuration not stated) | 14 | 9 | ·
COc1ccccc1Oc1nc2ccccn2c(=O)c1/C=C(\C#N)c1nc2ccccc2s1 | 65* | -9 | -5
CCCCN(C)C1=CC2=CC(=C(C#N)C#N)CCC2CC1 (configuration not stated) | + | -9 | -5
O=c1cc(C(F)(F)F)c2ccc(O)cc2o1 | 57* | -10 | -4
S=c1[nH]nc(-c2sc3ccccc3c2Cl)o1 | 0 | 50*! | 47*
